Measurements taken from ChEMBL document CHEMBL3988442, “University of Dundee, Small-Polar-MMV Screening Library” (2021).

Tests used:
[1] = target: T1, Aspartate--tRNA(Asp/Asn) ligase (Mycobacterium tuberculosis (strain ATCC 25618 / H37Rv)) (UniProt P9WFW3); experiment: Assay for Asp RNA synthetase-1 from Mycobacterium tuberculosis; type: functional; design: scale not given: direction of the effect not stated beside the values; settings: 30 µM; note: in the data most compounds retested in dose-response had high values
T1 sequence (whole entry): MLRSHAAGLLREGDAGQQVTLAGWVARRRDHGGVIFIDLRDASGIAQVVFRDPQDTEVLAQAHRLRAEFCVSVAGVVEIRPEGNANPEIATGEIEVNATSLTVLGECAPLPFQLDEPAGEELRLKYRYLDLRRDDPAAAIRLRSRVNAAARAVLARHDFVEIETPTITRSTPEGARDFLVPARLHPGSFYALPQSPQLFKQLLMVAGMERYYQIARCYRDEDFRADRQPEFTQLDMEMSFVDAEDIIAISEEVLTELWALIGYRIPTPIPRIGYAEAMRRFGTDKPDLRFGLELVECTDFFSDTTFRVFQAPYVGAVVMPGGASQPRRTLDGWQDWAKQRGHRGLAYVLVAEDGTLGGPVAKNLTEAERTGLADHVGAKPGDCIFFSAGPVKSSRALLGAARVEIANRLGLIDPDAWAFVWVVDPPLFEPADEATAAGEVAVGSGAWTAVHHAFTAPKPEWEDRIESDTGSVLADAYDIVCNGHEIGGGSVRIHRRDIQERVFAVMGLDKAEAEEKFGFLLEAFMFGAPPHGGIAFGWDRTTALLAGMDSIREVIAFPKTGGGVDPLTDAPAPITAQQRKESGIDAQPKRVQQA

[2] = target: Shiga toxin 2 (Escherichia coli O157:H7) (UniProt P09385+P09386); experiment: E. coli 0.157:H7 Shiga Toxin SOP - stx2 screening assay; type: functional; design: scale not given: direction of the effect not stated beside the values; settings: 30 µM

Row | SMILES | Percent Effect [1] [%] | Percent Effect [2] [%]
1 | Cc1ccc(C)c(C(=O)CN2C(=O)c3ccccc3CS2(=O)=O)c1 | 2.42 | -18.8
2 | CN(C)C(=O)CN1C(=O)CCC12CCN(Cc1cccn1C)CC2 | 4.89 | 0.848
3 | COc1ccccc1OCC(=O)Nc1ncccc1Cl | -0.641 | 1.67
4 | Cc1noc(C2CCCCN2C(=O)NC2CCCC2)n1 (configuration not stated) | 5.06 | -14.7
5 | Cc1cnn(CCC(=O)N2CCCC(c3cc(C(N)=O)[nH]n3)C2)c1 (configuration not stated) | -2.86 | -13.8
6 | NCC1Cn2nnc(-c3cccc(F)c3)c2CO1 (configuration not stated) | 1.16 | -69.1
7 | CC(C)c1nc(C2CCCN(C(=O)c3ccc4nccn4c3)C2)no1 (configuration not stated) | 4.61 | 29.2
8 | CCN1CCCC1CN(CCN(C)C)S(=O)(=O)c1cccc(C#N)c1 (configuration not stated) | 5.06 | -21
9 | Cc1ccnc(OCC(=O)N2CCC(C(N)=O)CC2)n1 | -6.44 | 1.84
10 | Clc1ccc(-n2cc(CNC3CCc4ncnn4C3)cn2)cc1 (configuration not stated) | -5.31 | -39.9
11 | c1cnn(Cc2cn3c(n2)CN(Cc2nccs2)CC3)c1 | -2.35 | -23.5
12 | O=C(C1=CCCCC1)N1CCC2(CC1)COC(COc1ccccn1)C2 (configuration not stated) | 0.351 | -19.1
13 | Cc1cccc(CCC(=O)N2CCCC(c3cc(C(N)=O)[nH]n3)C2)c1 (configuration not stated) | -0.161 | -10.2
14 | CC(NC(=O)Nc1cc(F)ccc1N1CCCCC1)c1nncn1C (configuration not stated) | -3.23 | 20.1
15 | CCc1noc(C(C)N(C)CC(=O)Nc2c(C)cccc2C)n1 (configuration not stated) | -10.4 | 10.3
16 | CNC(=O)c1ccc(CN2CCC(N(C)Cc3noc(C)n3)C2)cc1 (configuration not stated) | -0.577 | 7.96
17 | Cc1oncc1C(=O)N1CCC2(CC1)CC(c1ccccc1)C(=O)N2C (configuration not stated) | -1.78 | -15.3
18 | CC(=O)NC(C)CC(=O)NCc1cccnc1Oc1ccccc1C (configuration not stated) | -4.43 | 2.41
19 | Cc1noc(C)c1CN1CCN(CC2CC2)c2ncccc2C1 | 2.1 | 0.649
20 | COc1ccc(CN(Cc2cccnc2)CC2CCCO2)c(OC)c1 (configuration not stated) | -3.99 | -13.4
21 | COC(=O)C(C)(C)NC(=O)C1CC(=O)N(C)C1 (configuration not stated) | -1.62 | -22.5
22 | Cc1cc(C(=O)NCc2ccc(N3CCCC(C(N)=O)C3)cc2)no1 (configuration not stated) | -6.8 | -3.03
23 | O=C(COCC1CC1)N1CCCC(n2ccnc2)C1 (configuration not stated) | 0.946 | -26.2

Row | SMILES | Percent Effect [1] [%] | Percent Effect [2] [%]
24 | COCCN1C[C@@H]2CCCO[C@@H]2[C@H](NC(=O)c2cnccn2)C1 | 3.03 | -9.33
25 | Cn1cnc2c1CCN(Cc1nc(COc3ccc(F)cc3)no1)C2 | 2.19 | 19
26 | Cc1nc(C)n(C2CCCN(C(=O)COCc3ccccc3)C2)n1 (configuration not stated) | -4.95 | -2.76
27 | Cc1ccc(N(CC(=O)c2ccc(Br)cc2)C2=NCCCCC2)cc1 | 0.479 | -13.7
28 | COCCC(=O)N1CCC2(CN(Cc3ccc(OC)c(F)c3)C2)C1 | -0.524 | -4.43
29 | CN1CCC(NC(=O)NCCNc2ccccn2)CC1 | 0.524 | -5.67
30 | CC(=O)N1CCc2c(nc(-c3ccccn3)nc2N(C)CC(O)CO)C1 (configuration not stated) | -6.34 | 26.6
31 | COc1ccnc(N2CCN(C(=O)Cc3ccc(C#N)cc3)CC2)n1 | 4.99 | 8.53
32 | Cc1nc(C2CCCN(C(=O)c3ccc(N4CCCC4)nc3)C2)no1 (configuration not stated) | -2.58 | -1.41
33 | Cc1ccoc1C(=O)N1CCO[C@H]2[C@H](OCCN(C)C)CC[C@@H]21 | -1.25 | -12.2
34 | Cc1noc(C)c1C(=O)N1CC[C@H]2C[C@@H](c3nccs3)O[C@@H]2C1 | 3.92 | 3.87
35 | C=Cc1ccc(C(=O)N2CCCC(Nc3ccc(F)cc3)C2)cc1 (configuration not stated) | -0.502 | -4.33
36 | CC(=O)N1CCCC1c1ccc(-c2c(C)noc2C)cn1 (configuration not stated) | -1.44 | -2.58
37 | Cc1cnn(CC2CN(Cc3nc(N)c4ccccc4n3)CCO2)c1 (configuration not stated) | 3.58 | 20.2
38 | Cc1cc(C)n(CC2CN(Cc3nnsc3Cl)CCO2)n1 (configuration not stated) | -1.81 | 31.3
39 | NC(=O)CSCC(=O)N1CCc2cc(Cl)cc(Cl)c2C1 | 12.7 | -44.7
40 | Cc1nc(CN2C(=O)COC3(CCN(Cc4nccs4)CC3)C2C)cs1 (configuration not stated) | -2.21 | -29.4
41 | Cn1cc(CCNC(=O)CCc2ccc3c(c2)OCO3)cn1 | 1.25 | 21.4
42 | Cc1ccc(C(=O)CCC(=O)N2CCC(c3nncn3C)CC2)cc1 | 2.31 | -30.7
43 | Cc1ccc(N2CCCC(NCC(=O)Nc3cc(C)no3)C2)nn1 (configuration not stated) | -0.917 | -55.3
44 | c1cnc(NCc2noc3c2CN(CCN2CCCC2)CC3)nc1 | 1.46 | -35.5
45 | O=C([C@@H]1CC[C@@H]2[C@@H](CCN2Cc2ccoc2)O1)N1CCCC1 | 0.466 | 1.2
46 | CCC(O)CN1CCN(C(=O)c2sccc2OC)CC1 (configuration not stated) | 0.995 | -39.9
